Experiments:
[1] = target: Serine/threonine-protein kinase pim-2 (Homo sapiens) (UniProt Q9P1W9); conditions: at 1 µM;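 further: each value is a mean of the inhibition measurements against the kinase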
[2] = target: Serine/threonine-protein kinase pim-3 (Homo sapiens) (UniProt Q86V86); conditions: at 0.1 µM
[3] = target: Serine/threonine-protein kinase pim-3 (Homo sapiens) (UniProt Q86V86); conditions: at 1 µM
[4] = target: T1, MAP kinase-activated protein kinase 5 (Homo sapiens) (UniProt Q8IW41); conditions: at 0.1 µM
T1 sequence (whole entry): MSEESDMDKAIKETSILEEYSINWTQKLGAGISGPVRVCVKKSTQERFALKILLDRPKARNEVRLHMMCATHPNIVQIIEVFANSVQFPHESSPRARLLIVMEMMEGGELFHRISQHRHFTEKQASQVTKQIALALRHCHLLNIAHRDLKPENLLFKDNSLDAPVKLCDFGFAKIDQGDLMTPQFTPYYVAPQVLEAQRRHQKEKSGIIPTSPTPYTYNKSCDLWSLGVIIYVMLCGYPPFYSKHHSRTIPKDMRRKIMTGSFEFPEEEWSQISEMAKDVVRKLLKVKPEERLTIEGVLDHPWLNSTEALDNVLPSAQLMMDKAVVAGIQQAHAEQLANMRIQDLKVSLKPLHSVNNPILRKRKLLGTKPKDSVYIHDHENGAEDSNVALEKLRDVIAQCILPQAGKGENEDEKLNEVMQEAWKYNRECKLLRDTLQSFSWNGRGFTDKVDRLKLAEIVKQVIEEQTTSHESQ

[5] = target: T1, MAP kinase-activated protein kinase 5 (Homo sapiens); conditions: at 1 µM
[6] = target: Serine/threonine-protein kinase SIK1 (Homo sapiens) (UniProt P57059); conditions: at 1 µM
Serine/threonine-protein kinase SIK1 (Homo sapiens), sequence (P57059 whole entry): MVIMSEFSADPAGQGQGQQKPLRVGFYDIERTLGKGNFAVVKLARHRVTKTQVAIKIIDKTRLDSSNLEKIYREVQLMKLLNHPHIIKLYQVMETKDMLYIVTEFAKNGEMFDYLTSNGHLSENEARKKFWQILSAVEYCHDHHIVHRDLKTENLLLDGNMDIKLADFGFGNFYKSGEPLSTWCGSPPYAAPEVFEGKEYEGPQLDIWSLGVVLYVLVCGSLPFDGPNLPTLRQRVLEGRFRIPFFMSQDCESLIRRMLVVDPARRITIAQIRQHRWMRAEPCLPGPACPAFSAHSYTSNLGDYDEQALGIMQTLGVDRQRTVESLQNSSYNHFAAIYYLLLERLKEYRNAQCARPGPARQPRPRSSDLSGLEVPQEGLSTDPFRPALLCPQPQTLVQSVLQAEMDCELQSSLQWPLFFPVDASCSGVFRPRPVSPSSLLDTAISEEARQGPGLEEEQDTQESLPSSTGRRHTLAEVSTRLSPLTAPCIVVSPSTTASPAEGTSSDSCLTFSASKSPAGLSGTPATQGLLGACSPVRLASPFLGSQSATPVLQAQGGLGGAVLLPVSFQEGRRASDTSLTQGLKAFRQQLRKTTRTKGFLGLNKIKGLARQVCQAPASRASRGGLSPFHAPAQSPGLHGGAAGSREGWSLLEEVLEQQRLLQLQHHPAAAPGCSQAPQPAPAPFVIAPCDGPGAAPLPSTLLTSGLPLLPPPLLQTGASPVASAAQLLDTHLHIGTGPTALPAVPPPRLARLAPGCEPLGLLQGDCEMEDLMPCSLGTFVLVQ

[7] = target: Serine/threonine-protein kinase SIK2 (Homo sapiens) (UniProt Q9H0K1); conditions: at 0.1 µM
Serine/threonine-protein kinase SIK2 (Homo sapiens), sequence (Q9H0K1 whole entry, looked up): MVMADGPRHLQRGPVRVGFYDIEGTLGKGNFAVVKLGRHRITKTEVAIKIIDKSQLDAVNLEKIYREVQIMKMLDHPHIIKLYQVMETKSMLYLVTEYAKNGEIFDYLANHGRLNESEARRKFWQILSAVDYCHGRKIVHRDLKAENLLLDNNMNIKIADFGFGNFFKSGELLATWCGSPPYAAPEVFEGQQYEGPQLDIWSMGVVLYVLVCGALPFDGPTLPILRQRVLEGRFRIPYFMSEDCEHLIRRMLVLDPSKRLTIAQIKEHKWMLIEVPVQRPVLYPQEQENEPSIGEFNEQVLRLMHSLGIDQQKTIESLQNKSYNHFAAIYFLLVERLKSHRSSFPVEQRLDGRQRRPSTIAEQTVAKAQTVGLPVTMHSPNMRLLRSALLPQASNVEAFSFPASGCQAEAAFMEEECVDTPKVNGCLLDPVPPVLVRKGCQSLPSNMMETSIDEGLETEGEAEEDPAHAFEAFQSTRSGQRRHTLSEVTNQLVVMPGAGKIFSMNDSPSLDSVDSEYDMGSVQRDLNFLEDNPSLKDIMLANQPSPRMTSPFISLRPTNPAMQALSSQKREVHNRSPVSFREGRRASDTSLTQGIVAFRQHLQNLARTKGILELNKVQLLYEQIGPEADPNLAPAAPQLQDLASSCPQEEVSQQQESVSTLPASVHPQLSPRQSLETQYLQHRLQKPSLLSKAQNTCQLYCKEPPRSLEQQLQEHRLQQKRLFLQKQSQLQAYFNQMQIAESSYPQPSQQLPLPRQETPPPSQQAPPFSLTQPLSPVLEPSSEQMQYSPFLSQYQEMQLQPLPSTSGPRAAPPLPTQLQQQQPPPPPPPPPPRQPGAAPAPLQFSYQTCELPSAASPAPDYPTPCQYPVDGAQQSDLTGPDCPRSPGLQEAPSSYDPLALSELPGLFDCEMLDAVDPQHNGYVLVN

[8] = target: T2, Serine/threonine-protein kinase TBK1 (Homo sapiens) (UniProt Q9UHD2); conditions: at 0.1 µM;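 further: values are the mean TBK1 inhibition, taken from the GSK PKIS screening data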
T2 sequence (whole entry): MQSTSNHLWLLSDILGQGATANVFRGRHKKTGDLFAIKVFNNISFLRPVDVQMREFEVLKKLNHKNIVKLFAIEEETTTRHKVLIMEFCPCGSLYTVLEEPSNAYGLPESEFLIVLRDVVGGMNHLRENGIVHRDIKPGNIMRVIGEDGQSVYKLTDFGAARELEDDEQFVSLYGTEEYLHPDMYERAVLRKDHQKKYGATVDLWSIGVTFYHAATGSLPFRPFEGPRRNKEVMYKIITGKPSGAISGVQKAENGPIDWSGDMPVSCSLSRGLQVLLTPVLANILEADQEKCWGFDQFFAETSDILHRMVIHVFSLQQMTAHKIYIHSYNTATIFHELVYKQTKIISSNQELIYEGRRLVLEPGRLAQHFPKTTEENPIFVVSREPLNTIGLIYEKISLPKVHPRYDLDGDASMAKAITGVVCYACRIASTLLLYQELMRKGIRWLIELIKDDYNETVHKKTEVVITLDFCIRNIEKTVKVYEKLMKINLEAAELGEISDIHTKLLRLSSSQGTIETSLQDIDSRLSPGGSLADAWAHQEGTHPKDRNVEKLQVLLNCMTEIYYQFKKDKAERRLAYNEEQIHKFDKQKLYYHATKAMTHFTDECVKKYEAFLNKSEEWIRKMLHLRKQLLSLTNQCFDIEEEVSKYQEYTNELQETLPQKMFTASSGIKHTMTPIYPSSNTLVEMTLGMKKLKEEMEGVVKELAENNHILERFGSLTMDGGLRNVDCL

[9] = target: Serine/threonine-protein kinase SIK1 (Homo sapiens) (UniProt P57059); conditions: at 0.1 µM
[10] = target: Serine/threonine-protein kinase SIK2 (Homo sapiens) (UniProt Q9H0K1); conditions: at 1 µM

Serine/threonine-protein kinase pim-2 (Homo sapiens), sequence (Q9P1W9 whole entry, looked up): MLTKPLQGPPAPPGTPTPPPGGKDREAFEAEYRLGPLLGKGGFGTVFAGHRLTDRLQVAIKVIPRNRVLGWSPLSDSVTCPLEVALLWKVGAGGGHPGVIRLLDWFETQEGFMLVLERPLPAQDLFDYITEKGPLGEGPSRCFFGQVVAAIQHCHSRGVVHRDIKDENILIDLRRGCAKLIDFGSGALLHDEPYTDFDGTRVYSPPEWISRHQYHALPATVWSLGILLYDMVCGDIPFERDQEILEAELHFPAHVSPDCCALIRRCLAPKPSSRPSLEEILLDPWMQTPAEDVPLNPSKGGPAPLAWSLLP

`COc1cc(C=NNc2ncnc3c2cnn3Cc2ccccc2)ccc1O` was tested, and the inhibition [1] was 4.62%, the inhibition [2] was 1.07% and the inhibition [3] was 5.08%. For the same compound, the inhibition [4] was -1.78%, the inhibition [5] was -1.84% and the inhibition [6] was -3.99%. It also gave an inhibition [7] of -6% and an inhibition [8] of 0.04%.

`NS(=O)(=O)c1ccc(-c2ccc3c(NC(=O)C4CC4)n[nH]c3c2)cc1` gave an inhibition [1] of 0.28%, an inhibition [2] of -0.26% and an inhibition [3] of -1.81%. It also gave an inhibition [4] of 0.51%, an inhibition [5] of 0.89% and an inhibition [9] of 5.15%. The inhibition [6] was 3.27%, the inhibition [7] was 1.79% and the inhibition [10] was 8.87%. The inhibition [8] was 5.3%.

`NS(=O)(=O)c1ccc(N/C=C2\C(=O)Nc3ccc4ncsc4c32)cc1` gave an inhibition [1] of 1.21%, an inhibition [2] of 0.54% and an inhibition [3] of 4.12%. For the same compound, the inhibition [4] was 2.27%, the inhibition [5] was 7.16% and the inhibition [9] was 2.12%. It also gave an inhibition [6] of 21%, an inhibition [7] of 9% and an inhibition [10] of 25.8%. It also gave an inhibition [8] of 10.7%.

With `COc1cc2c(cc1Nc1nc(Nc3ccsc3C(N)=O)c3cc[nH]c3n1)N(C(=O)CN(C)C)CCC2` the inhibition [1] was 3.29%, the inhibition [2] was 6.22% and the inhibition [3] was 38.3%. For the same compound, the inhibition [4] was 1.1%, the inhibition [5] was 1.23% and the inhibition [9] was -0.68%. For the same compound, the inhibition [6] was -0.04%, the inhibition [7] was -2.92% and the inhibition [10] was 5.93%. It also gave an inhibition [8] of 9.46%.

Work on `COc1cccc(-n2ncc3c(N/N=C/c4ccncc4)ncnc32)c1` yielded an inhibition [1] of 1.69%, an inhibition [2] of 0.83% and an inhibition [3] of 4.38%. It also gave an inhibition [4] of 1.56%, an inhibition [5] of 3.04% and an inhibition [9] of 4.22%. For the same compound, the inhibition [6] was 27.9%, the inhibition [7] was 15.4% and the inhibition [10] was 54%. It also gave an inhibition [8] of 3.12%.

`CCn1c(-c2nonc2N)nc2c(C#CC(C)(C)O)nc(O[C@@H](CN)c3ccccc3)cc21` was tested, and the inhibition [1] was 20.6%, the inhibition [2] was 4.66% and the inhibition [3] was 39%. It also gave an inhibition [4] of -0.85%, an inhibition [5] of -1.11% and an inhibition [9] of -0.97%. For the same compound, the inhibition [6] was 8.3%, the inhibition [7] was -0.81% and the inhibition [10] was 14.8%. For the same compound, the inhibition [8] was 20.9%.

For `NC(=O)c1sc(-n2cnc3cc(C(F)(F)F)ccc32)cc1OCc1ccccc1Br`, the inhibition [1] was 1.16%, the inhibition [2] was 1.55% and the inhibition [3] was 2.84%. It also gave an inhibition [4] of 0.86%, an inhibition [5] of 0.76% and an inhibition [9] of 6.45%. It also gave an inhibition [6] of 1.7%, an inhibition [7] of -0.18% and an inhibition [10] of 3.79%. It also gave an inhibition [8] of 0.98%.

With `CCn1c(-c2nonc2N)nc2c(C#CC(C)(C)O)ncc(OC[C@@H]3CCCN3)c21` the inhibition [1] was 7.09%, the inhibition [2] was 1.81% and the inhibition [3] was 10.1%. The inhibition [4] was 0.11%, the inhibition [5] was 0.32% and the inhibition [9] was 1.03%. It also gave an inhibition [6] of 4.19%, an inhibition [7] of -4.09% and an inhibition [10] of 6.59%. It also gave an inhibition [8] of 5.1%.

With `CCn1c(-c2nonc2N)nc2c(C#CCN)ncc(OCCCN)c21` the inhibition [1] was 5.54%, the inhibition [2] was 9.18% and the inhibition [3] was 33%. The inhibition [4] was -1.32%, the inhibition [5] was 1.09% and the inhibition [9] was -4.16%. For the same compound, the inhibition [6] was -7.22%, the inhibition [7] was -2.87% and the inhibition [10] was -1.04%. For the same compound, the inhibition [8] was -0.18%.

`Fc1ccc(-c2ncn(C3CCNCC3)c2-c2ccnc(Oc3ccccc3)n2)cc1` was tested, and the inhibition [1] was -3.69%, the inhibition [2] was -0.25% and the inhibition [3] was -0.02%. It also gave an inhibition [4] of 0.89%, an inhibition [5] of 1.1% and an inhibition [9] of 2.14%. For the same compound, the inhibition [6] was 8.86%, the inhibition [7] was -0.18% and the inhibition [10] was 7.64%. It also gave an inhibition [8] of 0.83%.

In the case of `Nc1nonc1-c1nc2cnccc2n1C1CCCCC1`, the inhibition [1] is reported as 37.5%, the inhibition [2] is reported as 11.4% and the inhibition [3] is reported as 56.9%. The inhibition [4] was -0.83%, the inhibition [5] was -1.13% and the inhibition [9] was -4.72%. It also gave an inhibition [6] of -3.76%, an inhibition [7] of -6.25% and an inhibition [10] of 9.23%. The inhibition [8] was 3.95%.

With `Cc1cc(-c2ccco2)cc(C)c1/C=C/c1cncc(-c2nn[nH]n2)c1` the inhibition [1] was 1.49%, the inhibition [2] was 0.12% and the inhibition [3] was 1.83%. The inhibition [4] was 0.41%, the inhibition [5] was 0.28% and the inhibition [9] was -0.49%. The inhibition [6] was 6.77%, the inhibition [7] was -2.65% and the inhibition [10] was 0.13%. It also gave an inhibition [8] of 0.36%.

In the case of `COc1cccc(COc2cc(-n3cnc4ccccc43)sc2C(N)=O)c1`, the inhibition [1] is reported as 1.31%, the inhibition [2] is reported as 0.12% and the inhibition [3] is reported as 0.33%. It also gave an inhibition [4] of 0.16%, an inhibition [5] of -0.81% and an inhibition [9] of -0.86%. It also gave an inhibition [6] of 3.4%, an inhibition [7] of -0.88% and an inhibition [10] of -4.75%. For the same compound, the inhibition [8] was -1.18%.

Work on `CCn1c(-c2nonc2N)nc2c(C#CC(C)(C)O)ncc(OCC3CCNCC3)c21` yielded an inhibition [1] of 3.34%, an inhibition [2] of 3.02% and an inhibition [3] of 21%. The inhibition [4] was 1.57%, the inhibition [5] was 2.94% and the inhibition [9] was 4.3%. It also gave an inhibition [6] of 18%, an inhibition [7] of 3.58% and an inhibition [10] of 18.4%. The inhibition [8] was 5.26%.
